Assay results published in PubChem BioAssay AID1159580 (chemical genetic matrix, 2015).
The whole screen tested about 5,500 compounds, of which about 2,000 (36%) were called active. Inconclusive results (about 18%) are left out. Cut-off read from the data, not from the text of the source: active = normalized growth mostly below about 0.91 (no sharp cut-off); inconclusive = no clear call, values can overlap the other calls; inactive = mostly above about 0.92. Some of the results follow.

Test: chemical genetic growth profiling, strain panel (AID 1159580);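 note: tested at 20 µM; growth read once vehicle control cultures reached saturation at 30 °C; 1 = growth at the plate median or of vehicle wells; lower values mean less growth of the strain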
Details: S. cerevisiae deletion strains, growth OD

Measured: normalized growth

COc1ccc(-c2oc3ccccc3c(=O)c2O)cc1OC
inactive: locus YDL005C, strain med2, stronger effect = lower value 0.915 | locus YGL227W, strain vid30, stronger effect = lower value 0.949 | locus YHR030C, strain SLT2, stronger effect = lower value 1.01 | locus YHR079C, strain IRE1, stronger effect = lower value 0.983 | locus YJL095W, strain BCK1, stronger effect = lower value 0.962 | locus YJR066W, strain TOR1, stronger effect = lower value 0.948 | locus YLR113W, strain HOG1, stronger effect = lower value 0.957 | locus YMR125W, strain sto1, stronger effect = lower value 0.932 | locus YNL183C, strain NPR1, stronger effect = lower value 0.907 | locus YOR231W, strain MKK1, stronger effect = lower value 0.996 | locus YPL256C, strain CLN2, stronger effect = lower value 0.994
active: locus YAL021C, strain ccr4, stronger effect = lower value 0.164 | locus YAL026C, strain drs2, stronger effect = lower value 0.512 | locus YAL030W, strain snc1, stronger effect = lower value 0.739 | locus YBL061C, strain skt5, stronger effect = lower value 0.631 | locus YBR009C, strain hhf1, stronger effect = lower value 0.639 | locus YBR023C, strain chs3, stronger effect = lower value 0.587 | locus YBR171W, strain sec66, stronger effect = lower value 0.848 | locus YBR231C, strain swc5, stronger effect = lower value 0.509 | locus YBR279W, strain paf1, stronger effect = lower value 0.697 | locus YCL011C, strain gbp2, stronger effect = lower value 0.617 | locus YCL016C, strain dcc1, stronger effect = lower value 0.782 | locus YCL061C, strain MRC1, stronger effect = lower value 0.753 | locus YCL069W, strain vba3, stronger effect = lower value 0.762 | locus YCR088W, strain abp1, stronger effect = lower value 0.865 | locus YDL040C, strain nat1, stronger effect = lower value 0.902 | locus YDR001C, strain nth1, stronger effect = lower value 0.914 | locus YDR069C, strain doa4, stronger effect = lower value 0.175 | locus YDR137W, strain rgp1, stronger effect = lower value 0.505 | locus YDR159W, strain sac3, stronger effect = lower value 0.748 | locus YDR195W, strain ref2 0.809 | locus YDR297W, strain sur2, stronger effect = lower value 0.557 | locus YDR334W, strain swr1, stronger effect = lower value 0.524 | locus YDR335W, strain msn5, stronger effect = lower value 0.683 | locus YDR392W, strain spt3, stronger effect = lower value 0.553 | locus YEL003W, strain gim4, stronger effect = lower value 0.6 | locus YEL037C, strain rad23, stronger effect = lower value 0.692 | locus YEL061C, strain CIN8 (second series), stronger effect = lower value 0.882 | locus YER015W, strain faa2, stronger effect = lower value 0.4 | locus YER016W, strain bim1, stronger effect = lower value 0.826 | locus YER111C, strain swi4, stronger effect = lower value 0.696 | locus YER155C, strain BEM2 (second series), stronger effect = lower value 0.687 | locus YFR010W, strain ubp6, stronger effect = lower value 0.633 | locus YGL167C, strain pmr1, stronger effect = lower value 0.742 | locus YGL173C, strain kem1, stronger effect = lower value 0.37 | locus YGL240W, strain doc1, stronger effect = lower value 0.772 | locus YGL253W, strain hxk2, stronger effect = lower value 0.544 | locus YHR013C, strain ard1, stronger effect = lower value 0.466 | locus YHR027C, strain rpn1, stronger effect = lower value 0.315 | locus YHR142W, strain chs7, stronger effect = lower value 0.533 | locus YJL092W, strain hpr5, stronger effect = lower value 0.812 | locus YJL095W, strain BCK1 (second series), stronger effect = lower value 0.548 | locus YJL115W, strain asf1, stronger effect = lower value 0.901 | locus YJL129C, strain trk1, stronger effect = lower value 0.721 | locus YJL154C, strain vps35, stronger effect = lower value 0.809 | locus YJL164C, strain tpk1, stronger effect = lower value 0.497 | locus YJL166W, strain qcr8, stronger effect = lower value 0.527 | locus YJL187C, strain SWE1, stronger effect = lower value 0.635 | locus YKL160W, strain elf1, stronger effect = lower value 0.766 | locus YKR026C, strain gcn3, stronger effect = lower value 0.915 | locus YKR091W, strain srl3, stronger effect = lower value 0.875 | locus YLL001W, strain dnm1, stronger effect = lower value 0.692 | locus YLL026W, stronger effect = lower value 0.798 | locus YLL041C, strain sdh2, stronger effect = lower value 0.85 | locus YLR027C, strain aat2, stronger effect = lower value 0.673 | locus YLR221C, strain rsa3, stronger effect = lower value 0.644 | locus YLR258W, strain gsy2, stronger effect = lower value 0.733 | locus YLR262C, strain YPT6 (second series), stronger effect = lower value 0.371 | locus YLR320W, strain mms22, stronger effect = lower value 0.537 | locus YLR342W, strain FKS1, stronger effect = lower value 0.61 | locus YLR357W, strain rsc2, stronger effect = lower value 0.626 | locus YLR370C, strain arc18, stronger effect = lower value 0.785 | locus YLR384C, strain iki3, stronger effect = lower value 0.76 | locus YML120C, strain ndi1, stronger effect = lower value 0.72 | locus YMR058W, strain fet3, stronger effect = lower value 0.113 | locus YMR129W, stronger effect = lower value 0.825 | locus YMR205C, strain PFK2, stronger effect = lower value 0.369 | locus YMR231W, strain pep5, stronger effect = lower value 0.555 | locus YNL071W, strain lat1, stronger effect = lower value 0.715 | locus YNL209W, strain ssb2, stronger effect = lower value 0.222 | locus YNL248C, strain rpa49, stronger effect = lower value 0.783 | locus YNL322C, strain KRE1 (second series), stronger effect = lower value 0.776 | locus YNR049C, strain mso1, stronger effect = lower value 0.889 | locus YOR001W, strain rrp6, stronger effect = lower value 0.678 | locus YOR070C, strain gyp1, stronger effect = lower value 0.772 | locus YOR080W, strain dia2, stronger effect = lower value 0.445 | locus YOR083W, strain WHI5, stronger effect = lower value 0.617 | locus YOR106W, strain vam3, stronger effect = lower value 0.203 | locus YOR265W, strain rbl2, stronger effect = lower value 0.655 | locus YOR270C, strain vph1, stronger effect = lower value 0.32 | locus YOR290C, strain snf2, stronger effect = lower value 0.607 | locus YPL051W, strain arl3, stronger effect = lower value 0.371 | locus YPL078C, strain atp4, stronger effect = lower value 0.74 | locus YPL106C, strain sse1, stronger effect = lower value 0.572 | locus YPL240C, strain hsp82, stronger effect = lower value 0.771
